# Data: PubChem BioAssay (NCI)
# The panel holds about 83,000 compounds, 20% with a hit somewhere; the sample as a whole holds those more often.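 Percent growth is the endpoint: 0 to 100 indicates growth inhibition (40 means 60% inhibition), 0 means no net growth, and negative values indicate cell death.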 Unmarked numbers belong to inactive results. Active and inactive are the calls of the source. How the source made its calls: active means growth percent below 10; inactive means the rest.
# Assays:
# Assay in all cases: NCI-60 one-dose screen, 48 h (100 = growth as untreated, 0 = no growth, -100 = all killed)
# Conditions in all cases: 10 µM unless noted
# SR leukemia = test system: SR leukemia
# RPMI-8226 leukemia = test system: RPMI-8226 leukemia
# OVCAR-5 ovarian = test system: OVCAR-5 ovarian
# OVCAR-4 ovarian = test system: OVCAR-4 ovarian
# SK-OV-3 ovarian = test system: SK-OV-3 ovarian
# IGROV1 ovarian = test system: IGROV1 ovarian
# OVCAR-3 ovarian = test system: OVCAR-3 ovarian
# HS 578T breast = test system: HS 578T breast
# NCI/ADR-RES ovarian = test system: NCI/ADR-RES ovarian
# OVCAR-8 ovarian = test system: OVCAR-8 ovarian
Compound,growth (SR leukemia),growth (RPMI-8226 leukemia),growth (OVCAR-5 ovarian),growth (OVCAR-4 ovarian),growth (SK-OV-3 ovarian),growth (IGROV1 ovarian),growth (OVCAR-3 ovarian),growth (HS 578T breast),growth (NCI/ADR-RES ovarian),growth (OVCAR-8 ovarian)
CC1=CNNc2c3ncnc-3ncn21,97.4%,103%,101%,111%,103%,108%,105%,110%,105%,–
COc1cc(CCn2nnc3c(Nc4ccc(N5CCOCC5)cc4)ncnc32)cc(OC)c1,64.2%,72.8%,95.3%,91.1%,112%,110%,92.8%,91.2%,86.3%,–
COc1ccc(C(=O)/C=C/c2ccc(/C=C/c3cc(OC)c(OC)c(OC)c3)cc2)cc1,9.61% (active),-0.626% (active),117%,65.7%,102%,6.66% (active),41.4%,–,50%,–
CC(CCc1ccccc1)NC(=O)c1n[nH]c(=O)c2ccccc12 (stereo not drawn),60.7%,85.6%,118%,102%,118%,3.79% (active),112%,96.8%,121%,–
CC(C)(C)c1ccc(S(=O)(=O)Oc2ccc3c4c(c(=O)oc3c2)CCCCC4)cc1,31.4%,40.4%,70%,–,71.4%,68.6%,52.7%,40%,20.1%,77.2%
COc1cc(C2C=C(C)N=C3SC=CN32)cc(OC)c1OC (stereo not drawn),106%,113%,109%,108%,112%,111%,–,103%,110%,–
CCNC(=O)C1CCCN1C(=O)C(CCCN=C(N)N)NC(=O)C(CC(C)C)NC(=O)C(CC(C)C)NC(=O)C(Cc1ccc(O)cc1)NC(=O)C(CO)NC(=O)C(Cc1c[nH]c2ccccc12)NC(=O)C(Cc1cnc[nH]1)NC(=O)C1CCC(=O)N1 (stereo not drawn),102%,33.3%,87.3%,91.3%,98.2%,–,125%,81.2%,97.8%,–
COc1ccc([N+](=O)[O-])c(/C=C/C(=O)c2ccccn2)c1,26.5%,52.6%,90.5%,72.2%,96%,60.8%,86.1%,91.4%,–,–
COc1ccc(-c2nc(-c3nc4ccc(F)cc4[nH]3)cc3c2[nH]c2ccccc23)cc1,15.5%,-5.03% (active),77.8%,45.8%,87%,27%,–,42.4%,19.7%,–
Cc1cc(NC(=O)COC(=O)c2sc3cc(F)ccc3c2Cl)no1,108%,114%,100%,105%,111%,-31.8% (active),120%,123%,107%,–
COc1ccc(Cn2c(SC)nc(=O)n(Cc3ccc(Cl)cc3)c2=O)cc1,84.4%,92.8%,92.1%,98%,106%,102%,102%,94%,95.4%,–
CC1=C(C#N)C(C)(C)C(C#N)=C(C)N1,95.8%,–,87.7%,99.2%,110%,121%,107%,102%,–,100%
COc1ccc(NC(=O)CSc2nc3ccccc3c(=O)n2Cc2cc(OC)c(OC)c(OC)c2)cc1,82.3%,86%,102%,82.8%,97%,99%,–,96.1%,84%,–
COc1cc(OC)c(C(=O)/C=C/c2ccc(C(F)(F)F)cc2)c(OC)c1,31.6%,25.3%,105%,56.5%,75.4%,52.1%,16.9%,66.2%,46.9%,–
CC(C)(C)c1cc(-c2nc3ccc(N4CCN(CCO)CC4)cc3[nH]2)cc(C(C)(C)C)c1O,-16% (active),1.15% (active),90.6%,76.7%,84%,82.7%,72.7%,67%,93.2%,–
